PAX8 inh HTS: PAX8 transcriptional activity inhibition; RMG-I TPO-luciferase reporter, SteadyGlo, 24 h; inhibition, % at 12.6 µM; 1.2% of 360,000 active; AID 652154;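 active = mean replicate inhibition at least 60% with every replicate also reaching 60%; inconclusive = only one of the two criteria is met; inactive = mean below 60% and not all replicates reaching 60%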;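 also: luciferase light reporting Pax8 driven TPO promoter activity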
HIV Env fusion: HIV envelope-mediated fusion inhibition. HeLa-JRFL Env/CEM21 cell fusion, luciferase. inhibition, % at 12.3 µM. 1.1% of 360,000 active;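 active = mean replicate inhibition score of at least 50 and every replicate individually at or above 50; inconclusive = only one of the two criteria met; inactive = mean below 50 and not all replicates reaching 50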
C2C12 statin: suppression of simvastatin myotoxicity; C2C12 myotubes + simvastatin, ATP luminescence, 48 h; scaled: DMSO 0, geranylgeraniol control 100; AID 602340; rescue of ATP level, % at 7.49 µM; 0.78% of 330,000 active;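 active = mean ATP rescue above about 67%, or every replicate alone reaching that limit, limit read from the data, passing the limit was not always enough; inconclusive = no clear call, values can overlap the other calls; inactive = mean under the limit and some replicate under it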;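 also: myotubes were challenged with 10 µM simvastatin during compound exposure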
INS-1E GSIS act: GLuc luminescence reporter in INS-1E cells, primary screen for activators of glucose-dependent secretion of insulin; activation, % at 16.6 µM; 0.61% of 370,000 active; INS-1E GLuc reporter insulin secretion, 2-3 h;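 active = lowest replicate activation of at least 40%, so every replicate reaches that level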
miR-122 sensor: inhibitors of miR-122 in Huh7 cells; 0.3% of 340,000 active; Huh7 miR-122 Renilla luciferase sensor, 48 h; neutral wells = 0, positive control = 100; activation (reporter increase), % at 12.5 µM;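 active = mean replicate activation score at least 90 and every replicate individually at or above 90; inconclusive = only one of the two criteria met; inactive = neither criterion met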;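 also: higher luciferase means less miR-122 activity so hits act as miR-122 inhibitors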
EWS-Fli block: EWS/Fli transcriptional activity inhibition; inhibition, % at 12.6 µM; A673 NR0B1-luciferase reporter, viability-normalised; 0.67% of 350,000 active;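 active = mean inhibition of at least 50% after viability correction, with every replicate also passing that limit; inconclusive = mean reaches 50% but only one of two replicates passes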;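 also: firefly luciferase signal divided by Alamar Blue viability fluorescence both relative to DMSO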
Hits are given with their value; 0 = inactive; ? = inconclusive; - = no result given; + = active, no number; ! = not active in a repeat; [ ] = another dose, or the depositor's remark. An excerpt weighted towards active compounds, which were near 3.1% of everything screened.

SMILES	PAX8 inh HTS	HIV Env fusion	C2C12 statin	INS-1E GSIS act	miR-122 sensor	EWS-Fli block
CCN(CC)c1ccc(/C=N/N2C(C)CCCC2C)c(O)c1 (configuration not stated)	0	73	0	0	0	0
CCN1[C@@H]2c3ccc(-c4ccccc4OC)c(=O)n3C[C@@H]2[C@@H](CO)[C@@H]1C(=O)NCc1ccc(F)cc1	-	0	0	0	-	0
C[C@@H]1CCCCO[C@H](CN(C)S(=O)(=O)c2ccc(F)cc2)[C@@H](C)CN([C@@H](C)CO)C(=O)c2cc(NC(=O)Nc3ccc(F)cc3)ccc2O1	62	0	-	0	0	0
Cc1noc(C)c1S(=O)(=O)N(C)C[C@H]1OCCCC[C@@H](C)Oc2ccc(NC(=O)C3CCCCC3)cc2C(=O)N([C@H](C)CO)C[C@H]1C	0	0	0	0	0	0
N#Cc1c(NC(=O)CSc2ncc(-c3ccccc3)n2CC2CCCO2)sc2c1CCCC2 (configuration not stated)	-	68	0	-	0	-
C/C(=N\OCC(=O)N/N=C/c1ccc(C)cc1O)c1cccs1	0	0	0	-	0	-
CCOC(=O)[C@H]1[C@H]2COc3ccccc3[C@@H]2N2C(=O)c3c(C)cc(C)cc3NC(=O)[C@@]12C	0	89.2	0	0	0	0
CC(C)c1ccc(NC(=O)C2=CC=CN3CCS(=O)(=O)N=C23)cc1	0	0	-	50	-	0
C[C@H](CO)N1C[C@H](C)[C@@H](CN(C)Cc2ccc(Cl)c(Cl)c2)Oc2ccc(NC(=O)c3ccncc3)cc2CC1=O	0	0	132.8	0	0	-
C[C@@H]1CN([C@@H](C)CO)C(=O)c2cccc(NC(=O)C3CCOCC3)c2O[C@H]1CN(C)CC1CCCCC1	0	0	0	0	0	0
Cc1cc(N2CCCC2)ccc1NC(=O)COc1cccc(C(F)(F)F)c1	0	59.1	0	0	-	0
C[C@H](CO)N1C[C@H](C)[C@H](CN(C)S(=O)(=O)c2cccs2)Oc2ccc(NC(=O)CCN3CCOCC3)cc2C1=O	0	0	0	0	0	0
O=C(Nc1ccc(C(F)(F)F)cc1)N1[C@@H]2CNC[C@H]1C2c1ccc(/C=C/c2ccccc2)cc1 (some centres not stated)	0	-	-	+!	-	0
CN1CCN(C(c2ccccn2)c2cc(Cl)c3cccnc3c2O)CC1 (configuration not stated)	0	0	0	0	0	0
CC(C)CC#Cc1ccc2c(c1)O[C@@H](CN(C)Cc1ccccc1)[C@H](C)CN([C@H](C)CO)S2(=O)=O	-	0	-	345.6	0	0
CCCNC(=O)N(C)C[C@H]1Oc2ncc(-c3ccc(F)cc3)cc2C(=O)N([C@@H](C)CO)C[C@@H]1C	-	0	0	0	0	0
COc1cc(-c2cnc3c(NC=O)cc(-c4ccccc4)cn23)cc(OC)c1OC	92	0	0	0	0	59
C#CC(=O)N(c1ccc(OC)c(OC)c1)C(C(=O)NC1CCCC1)c1cccs1 (configuration not stated)	-	-	0	0	0	0
Cc1nn(C(=O)c2cccnc2)c(C)c1Sc1ccc(Br)cc1	-	-	74.9	-	0	-
C[C@@H]1CN([C@@H](C)CO)C(=O)c2cccc(NC(=O)Nc3ccccc3)c2O[C@H]1CN(C)C(=O)Nc1ccc(F)cc1	0	-	0	0	0	0
CCOC(=O)C1=C(CSc2nc(-c3ccncc3)ccc2C#N)OC(N)=C(C#N)C1c1cccnc1 (configuration not stated)	-	-	0	-	0	-
Cc1c(Cl)sn(-c2ccc(Cl)cc2)c1=O	0	0	0	0	0	64.6
C[C@H](CO)N1C[C@H](C)[C@H](CN(C)Cc2ccncc2)Oc2ccc(NS(=O)(=O)c3cn(C)cn3)cc2CC1=O	0	-	0	0	0	0
C[C@@H]1CCCCO[C@H](CN(C)S(=O)(=O)c2ccc(Cl)cc2)[C@H](C)CN([C@@H](C)CO)C(=O)c2cc(NS(=O)(=O)c3ccc(Cl)cc3)ccc2O1	74	0	-	0	0	0
O=S(=O)(Nc1cccc(-c2ccc3nncn3n2)c1)c1cccc(F)c1	0	0	-	0	-	0
SMILES	PAX8 inh HTS	HIV Env fusion	C2C12 statin	INS-1E GSIS act	miR-122 sensor	EWS-Fli block
C[C@@H]1CN([C@H](C)CO)C(=O)c2ccccc2-c2ccccc2CO[C@@H]1CN(C)Cc1ccc(Cl)c(Cl)c1	0	-	-	0	-	0
COC(CN(C(=O)CCl)C(C(=O)NC1CCCCC1)c1ccc(Cl)cc1)OC (configuration not stated)	0	0	71	-	0	0
C[C@@H](O)C#Cc1cnc2c(c1)C(=O)N([C@@H](C)CO)C[C@H](C)[C@H](CN(C)CC1CC1)O2	-	0	0	0	0	0
CC(=O)Nc1ccc2nc(NC(=O)c3ccc([N+](=O)[O-])o3)sc2c1	0	0	114	0	-	0
COc1ccc(CCN2CC(=O)NC(=O)C2)cc1OC	0	0	-	54.5	-	0
COC(=O)c1ccc(COn2c(=O)c(C)[n+]([O-])c3ccccc32)cc1	-	0	0	-	0	-
O=C(c1ccc(Cl)c(Cl)c1)N1CCC(=O)N(C(CO)Cc2ccccc2)CC1 (configuration not stated)	0	0	0	0	-	0
COc1cc(C(=O)OCc2cc(=O)c(O)co2)ccc1OC(F)F	0	0	0	52	0	0
CCCCCn1c(N2CCC(C(N)=O)CC2)nc2c1c(=O)[nH]c(=O)n2C	0	0	107.0	-	0	-
C[C@H](CO)N1C[C@H](C)[C@@H](CN(C)Cc2ccc3c(c2)OCO3)Oc2ccc(NC(=O)CCC(F)(F)F)cc2CC1=O	0	0	0	0	0	0
C[C@@H]1CN([C@H](C)CO)C(=O)c2cccc(NC(=O)C3CCCCC3)c2O[C@@H]1CN(C)Cc1ccccc1	0	0	0	0	0	0
COCc1cc(=O)n2[nH]cc(-c3ccccc3)c2n1	0	0	0	0	0	0
CCCC(=O)N(Cc1cc(=O)[nH]c2ccccc12)c1cccc(C)c1	0	0	0	0	0	0
CCN1CCN(c2ccc(S(=O)(=O)N3CCCCC3)cc2NC(=O)c2ccc([N+](=O)[O-])o2)CC1	0	0	0	0	-	0
CCNC(=O)C[C@H]1CC[C@@H]2[C@H](COc3ccc(NC(=O)Nc4ccccc4F)cc3C(=O)N2C)O1	0	0	0	0	0	0
O=C(CSc1ccc(Cl)cc1)OCc1nnc(-c2ccccc2)o1	-	-	69	-	0	-
COc1ccc([Si](C)(C)[C@H]2[C@H](CCO)O[C@@]3(C(=O)N(Cc4ccccc4)c4ccc(N5CCC5=O)cc43)[C@@H]2C)cc1	110	0	-	-	-	0
C[C@H](CO)N1C[C@H](C)[C@@H](CN(C)C(=O)CN(C)C)Oc2cc(C#CCC3CCCC3)ccc2S1(=O)=O	0	0	0	0	0	0
CCCOc1cccc(C(=O)O)c1	0	0	97.9	-	0	-
COc1ccccc1NC(=O)Cn1cnc2c(cnn2-c2ccccc2)c1=O	-	0	0	-	0	-
COc1cc(OC)c(/C=C2\C(=O)Nc3ccccc32)c(OC)c1	0	0	-	-	-	56
C[C@H](CO)N1C[C@H](C)[C@@H](CN(C)C(=O)Nc2ccc(F)cc2)Oc2ccc(NC(=O)C3CC3)cc2CC1=O	-	-	0	0	0	0
O=C(NCCc1c[nH]c2ccccc12)c1ccc([N+](=O)[O-])o1	72	?	0	0	0	0
COc1cccc(S(=O)(=O)N(C)C[C@@H]2Oc3cc(C4=CCCCC4)ccc3S(=O)(=O)N([C@@H](C)CO)C[C@H]2C)c1	76.5	0	0	0	0	0
CCCNC(=O)N1[C@H](C#N)[C@H](c2ccc(-c3ccc(C(=O)N(C)C)cc3)cc2)[C@@H]1CO	0	68[16.7 µM]	0	0	-	0

Bioassay records (PubChem BioAssay)
